Measurements: the supplement of paper PMC4709259
Structures can show the parent of a compound that is named as a salt. ± gives the standard deviation.

Tests used:
[1] = tested on: Jurkat; test: mean cell size (FSC-A) relative to DMSO control (fraction of control); higher = larger cells; conditions: 48 h
In short: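 Jurkat cells at 600 cells/µl were incubated for 1 h and then treated for 48h with the Enzo Screen-Well FDA Approved Drug Library v2.0 at 25µM, with DMSO at 0.9% (v/v) final. Compounds that reduced counts below 20% of controls were retested in 10-fold dilutions down to 25nM. Cell count and mean cell size, taken as forward scatter area, were measured by flow cytometry relative to solvent-only controls. Each plate carried 6-12 controls, and values are means of 3 biological replicates.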

[2] = tested on: Jurkat; test: cell count relative to DMSO control (fraction of control); higher = more cells (less growth inhibition); conditions: 48 h

Structure (SMILES) | mean cell size [1] | cell count [2]
CCC(=O)NCC[C@@H]1CCc2ccc3c(c21)CCO3 [Ramelteon] (concentration: 25 µM) | 1.04 ± 0.066 | 0.926 ± 0.11
Cc1cc(C)cc(OCC2CNC(=O)O2)c1 (stereo not drawn) [Metaxalone] (concentration: 25 µM) | 0.998 ± 0.054 | 0.853 ± 0.17
Nc1c2c(nc3ccccc13)CCCC2 [Tacrine·HCl] (concentration: 25 µM) | 0.9808 ± 0.0065 | 0.854 ± 0.017
CC(C(=O)O)c1cccc(C(=O)c2ccccc2)c1 (stereo not drawn) [Ketoprofen] (concentration: 25 µM) | 0.929 ± 0.0063 | 0.722 ± 0.029
CCC(C)n1ncn(-c2ccc(N3CCN(c4ccc(OCC5COC(Cn6cncn6)(c6ccc(Cl)cc6Cl)O5)cc4)CC3)cc2)c1=O (stereo not drawn) [Itraconazole] (concentration: 25 µM) | 1.11 ± 0.071 | 0.323 ± 0.026
C=C[C@H]1CN2CC[C@H]1C[C@H]2[C@H](O)c1ccnc2ccc(OC)cc12 [Quinine·HCl·H2O] (concentration: 25 µM) | 1.06 ± 0.055 | 0.637 ± 0.18
C[C@H]1O[C@H](O[C@H]2[C@H](O)[C@@H](O)[C@@H](O[C@@H]([C@H](O)[C@@H](O)C=O)[C@H](O)CO)O[C@@H]2CO)[C@H](O)[C@@H](O)[C@@H]1N[C@H]1C=C(CO)[C@@H](O)[C@H](O)[C@H]1O [Acarbose] (concentration: 25 µM) | 1.04 ± 0.047 | 0.877 ± 0.15
CO/N=C(\C(=O)N[C@@H]1C(=O)N2C(C(=O)O)=C(COC(N)=O)CS[C@H]12)c1ccco1 [Cefuroxime·Na] (concentration: 25 µM) | 0.994 ± 0.028 | 0.945 ± 0.051
C[N+](C)(C)C[C@H](O)CC(=O)[O-] [Levocarnitine] (concentration: 25 µM) | 0.938 ± 0.013 | 1.01 ± 0.099
Cc1nc2n(c(=O)c1CCN1CCC(c3noc4cc(F)ccc34)CC1)CCCC2O (stereo not drawn) [Paliperidone] (concentration: 25 µM) | 0.985 ± 0.043 | 1.06 ± 0.063
C[C@@H]1C[C@H]2[C@@H]3CCC4=CC(=O)C=C[C@]4(C)[C@@]3(F)[C@@H](O)C[C@]2(C)[C@H]1C(=O)CO [Desoximetasone] (concentration: 25 µM) | 0.949 ± 0.035 | 0.764 ± 0.02
C[C@H](CCC(=O)O)[C@H]1CC[C@H]2[C@@H]3[C@@H](O)C[C@@H]4C[C@H](O)CC[C@]4(C)[C@H]3CC[C@]12C [Ursodiol] (concentration: 25 µM) | 1.01 ± 0.031 | 0.718 ± 0.096
O=C(O)c1cccnc1 [Niacin (Known As Vitamin B3, Nicotinic Acid And Vitamin Pp)] (concentration: 25 µM) | 0.945 ± 0.053 | 0.426 ± 0.096
NC(N)=Nc1nc(CSCC/C(N)=N/S(N)(=O)=O)cs1 [Famotidine] (concentration: 25 µM) | 0.979 ± 0.035 | 1.19 ± 0.12
CC(C)(C#N)c1cc(Cn2cncn2)cc(C(C)(C)C#N)c1 [Anastrozole] (concentration: 25 µM) | 0.98 ± 0.021 | 0.933 ± 0.054
CN(C)c1cc(NC(=O)CNC(C)(C)C)c(O)c2c1C[C@H]1C[C@H]3[C@H](N(C)C)C(=O)C(C(N)=O)=C(O)[C@@]3(O)C(=O)C1=C2O [Tigecycline] (concentration: 25 µM) | 1.01 ± 0.051 | 0.784 ± 0.06
CC[C@@H]1C(=O)OC[C@@H]1Cc1cncn1C [Pilocarpine·HCl] (concentration: 25 µM) | 0.97 ± 0.049 | 0.246 ± 0.11
C/C(=C\C(=O)OCCCCCCCCC(=O)O)C[C@@H]1OC[C@H](C[C@@H]2O[C@H]2[C@@H](C)[C@H](C)O)[C@@H](O)[C@H]1O [Mupirocin] (concentration: 25 µM) | 0.928 ± 0.065 | 0.525 ± 0.18
Cn1c(=O)c2c(ncn2C)n(C)c1=O [Caffeine] (concentration: 25 µM) | 0.986 ± 0.046 | 1 ± 0.093
O=C(CCCN1CC=C(n2c(=O)[nH]c3ccccc32)CC1)c1ccc(F)cc1 [Droperidol] (concentration: 25 µM) | 0.962 ± 0.032 | 0.812 ± 0.095
CN(C)CCC(c1ccc(Br)cc1)c1ccccn1 (stereo not drawn) [Brompheniramine Maleate] (concentration: 25 µM) | 0.946 ± 0.034 | 1 ± 0.14
CC(C)CN(C[C@@H](O)[C@H](Cc1ccccc1)NC(=O)O[C@H]1CO[C@H]2OCC[C@H]21)S(=O)(=O)c1ccc(N)cc1 [Darunavir] (concentration: 25 µM) | 1.01 ± 0.037 | 0.62 ± 0.062
CC(C)/N=c1\cc2n(-c3ccc(Cl)cc3)c3ccccc3nc-2cc1Nc1ccc(Cl)cc1 [Clofazimine] (concentration: 2.5 µM) | 0.952 ± 0.03 | 0.695 ± 0.066
OC[C@H]1O[C@@H](O[C@@H]2[C@@H](CO)OC(O)(CO)[C@H]2O)[C@H](O)[C@@H](O)[C@H]1O (mixture of isomers) [Lactulose] (concentration: 25 µM) | 0.938 ± 0.046 | 0.56 ± 0.15
